High-throughput results deposited in PubChem BioAssay by several laboratories.
Only some compounds are listed: those with a hit (about 1.3% of all), similar ones and a draw of the others.
GC-B act = GC-B (human) receptor activation; P20594; HEK293-GC-B cells, CNP EC30, cGMP TR-FRET; 0% at EC30 CNP, 100% saturating CNP; activation, % at 10 µM; 0.11% of 370,000 active; AID 1920062;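 active = activation at 10 µM reaching about 35% in either raw or pattern-adjusted values, limit read from the data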
ADAM10 inh = inhibits human ADAM10; O14672; 0.62% of 370,000 active; recombinant ADAM10, EDANS/DABCYL FRET peptide cleavage, 3 h; inhibition, % at 7 µM;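 active = inhibition above a per-campaign cutoff equal to the mean of compounds falling between control-based bounds plus 3 SD, cut at about 20% in these data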;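 note: 0% = DMSO wells while the 100% control is not disclosed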
ADAM17 inh = ADAM17 inhibition, QFRET primary screen; inhibition, % at 6.95 µM; P78536; AID 720648; 0.83% of 370,000 active; recombinant ADAM17, EDANS/DABCYL FRET peptide cleavage;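 active = inhibition above the mean of compounds lying between control limits plus 3 SD, set per campaign, cut at about 8.5% in these data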;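 note: 0% = DMSO-only wells as the low control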
Target sequence (P78536 215-824 limits assumed): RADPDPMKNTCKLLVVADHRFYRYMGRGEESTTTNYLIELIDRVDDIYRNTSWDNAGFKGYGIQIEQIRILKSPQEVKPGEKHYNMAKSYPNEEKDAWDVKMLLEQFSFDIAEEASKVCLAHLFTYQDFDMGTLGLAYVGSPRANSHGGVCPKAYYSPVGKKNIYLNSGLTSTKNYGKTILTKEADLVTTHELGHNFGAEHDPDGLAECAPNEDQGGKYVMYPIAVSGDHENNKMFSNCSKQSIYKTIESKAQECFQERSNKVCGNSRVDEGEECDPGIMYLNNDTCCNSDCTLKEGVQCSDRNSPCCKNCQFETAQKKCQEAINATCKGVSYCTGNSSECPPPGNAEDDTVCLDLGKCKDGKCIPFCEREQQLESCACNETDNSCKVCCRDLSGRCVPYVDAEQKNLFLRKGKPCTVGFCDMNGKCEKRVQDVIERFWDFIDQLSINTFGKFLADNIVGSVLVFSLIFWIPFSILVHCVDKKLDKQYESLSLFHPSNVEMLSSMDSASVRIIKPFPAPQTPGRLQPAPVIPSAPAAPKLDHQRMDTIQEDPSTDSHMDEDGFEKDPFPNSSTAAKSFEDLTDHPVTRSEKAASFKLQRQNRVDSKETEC
NPR1 activator = GC-A (human) enzyme activation; activation, % at 10 µM; HEK293 GC-A cells, cGMP TR-FRET, EC30 ANP; 0% at EC30 ANP, 100% saturating ANP; AID 1671463; 0.14% of 370,000 active; in the data active = activation above about 40%
* = called active by the depositor; i = inactive; . = no result shown.

SMILES	GC-B act	ADAM10 inh	ADAM17 inh	NPR1 activator
Cc1ccc(Cc2c(-c3ccc(Cl)cc3)nc3cc(C)ccn23)cc1	48.0*	-35.0	-9.5	35.9
COc1cc2c(cc1OC)C(=O)N1[C@H]3c4ccccc4OC[C@@H]3[C@H](c3ccccc3)[C@]1(C)C(=O)N2	-2.2	9.8	4.7	-0.8
CC1=C(C(=O)N2CCOCC2)C(c2c(C)cc(C)cc2C)NC(=S)N1 (centres undefined)	5.9	0.5	-0.2	0.7
O=C(c1cccs1)N1CCC(c2ccccc2)C1 (centres undefined)	-1.7	-4.8	-2.5	0.4
CCOc1cc(N2CCOCC2)c(OCC)cc1NC(=O)Cn1[nH]c(=O)c2ccccc2c1=O	35.7*	-5.0	-2.1	25.9
CCOC(=O)c1ccc(NC(=S)NCc2ccc(S(N)(=O)=O)cc2)cc1	7.0	5.7	0.9	1.6
O=C(CCN1CCOCC1)c1ccc(Cl)cc1	-4.4	-4.0	-5.6	58.0*
Cc1ccc(NS(=O)(=O)c2c(C(=O)N3CCCC3)c(C)n(C)c2C)cc1	2.5	-2.6	-0.7	1.0
O=C1C=CC(=O)N1CCCCCCN1C(=O)C=CC1=O	36.5*	-4.3	-2.5	29.1
CC(=O)NC(c1ccccc1)c1nc(/C=C/c2ccccc2)cs1 (centres undefined)	3.1	-4.1	-1.4	3.6
COc1ccc(NC(=O)c2ccc3c(=O)n(-c4ccc(OC)cc4OC)c(=S)[nH]c3c2)c(OC)c1	-3.0	7.4	2.8	2.1
C=CCN=C1NC(c2cccc(Cl)c2)C(C(=O)OC)=C(C)N1C (centres undefined)	-18.0	-1.1	-3.4	-11.7
CSCCC(NC(=O)c1ccccc1Cl)C(=O)N1CCN(c2ccccn2)CC1 (centres undefined)	1.2	-17.3	-7.8	4.6
CC1(C)NC(=O)N(CC(=O)Nc2nc(-c3ccc(F)cc3)cs2)C1=O	6.5	-3.7	-1.4	47.8*
CC1(C)Cc2c(c(N3CCOCC3)nc3sc4c(NCC5CCCO5)nnnc4c23)CS1 (centres undefined)	48.9*	0.9	-3.0	38.5
Cc1ccccc1NS(=O)(=O)c1ccc(NC(=O)CSCc2ccc(Br)cc2)cc1	6.1	32.3*	15.3*	-6.7
CC(=O)Nc1ccc(NC(=O)c2ccc(S(=O)(=O)N(C)c3ccccc3)cc2)cc1	0.3	-1.8	0.1	-0.8
N/C(=N\N=C\c1cccs1)SC1CC(=O)N(c2ccc(Br)cc2)C1=O (centres undefined)	-1.8	16.8	8.2	-3.8
Cc1cc(C)c(S(=O)(=O)ON2C(=O)c3ccccc3C2=O)cc1C	36.4*	-94.2	-30.4	38.9
O=C1NC[C@H](c2ccccc2)OC(=O)[C@H](Cc2ccc(F)cc2)C/C=C\C[C@@H]1CC(=O)N(CCO)Cc1ccccc1	-1.6	-6.2	-4.6	0.1
O=C(c1ccc(COc2ccc(F)cc2)o1)n1cccn1	-6.7	-1.6	-2.6	44.7*
COc1cc(/C=N/NC(=S)NC(C)C)ccc1OCC(=O)Nc1c(C)cc(C)cc1C	43.9*	-1.4	3.5	34.1
C=CC[C@@H](CC(=O)N(CCO)Cc1ccccc1)C(=O)NC[C@@H](OC(=O)[C@@H](CC=C)Cc1ccc(F)cc1)c1ccccc1	0.3	19.6	10.0*	-4.4
Cc1cc(C)c(C)c(S(=O)(=O)ON2C(=O)c3ccccc3C2=O)c1C	47.0*	-131.0	-47.2	41.7*
Cn1c(=O)c2cc(NC(=O)Cc3cccnc3)ccc2n1-c1ccc2ccccc2c1	67.8*	-51.8	-17.2	47.2*
SMILES	GC-B act	ADAM10 inh	ADAM17 inh	NPR1 activator
O=C1c2ccccc2C(=O)N1OS(=O)(=O)c1ccc(F)cc1	30.9	-84.8	-31.5	41.6*
COc1ccc(C(C(=O)NC(C)(C)C)n2c(-c3ccc(=O)[nH]c3)nc3ccccc32)cc1 (centres undefined)	45.4*	-4.1	1.0	45.3*
O=C(c1ccc(Cl)cc1)C1CCN(c2ncnc3sccc23)CC1	-6.4	-0.5	-0.1	-1.8
CCOc1ccccc1CN(Cc1ccco1)S(=O)(=O)c1ccc(-n2cnnn2)c(OC)c1	-6.5	18.0	12.0*	-5.3
COc1cc(/C=C2\C(=O)N(CCC#N)N=C2C)ccc1OCC(=O)Nc1ccccc1	46.7*	-2.4	1.7	53.1*
COCCNc1nc2c(-c3cccc(C(F)(F)F)c3)nnn2c2ccccc12	41.8*	-18.0	-4.2	39.0
Cc1cccc(OC(=O)c2sc(Cl)nc2C)c1	6.2	-0.6	-4.0	56.0*
OC1c2c(F)cccc2N=C2CCCCCN21 (centres undefined)	3.3	i	-237.4	3.1
Cc1cc(Br)cn2c(Cc3ccccc3)c(-c3ccco3)nc12	35.3*	-7.0	-3.1	32.0
COc1ccc([N+](=O)[O-])cc1NCC(=O)Nc1cccc(S(=O)(=O)N2CCCC2)c1	30.5	11.9	0.1	29.4
CCc1cccc(CC)c1NC(=O)C1SC(=Nc2ccccc2C)C(c2nc3ccccc3s2)=C1N (centres undefined)	-1.8	22.4*	7.5	-2.9
Cc1ccccc1Nc1nc(N)nc(CSc2ccc(F)cc2)n1	-2.0	-8.4	-3.6	6.9
O=C1CCCN1c1ccc(S(=O)(=O)NCCc2ccc(Cl)cc2)cc1	3.2	.	.	2.5
CCCC12CN(C(=O)c3ccco3)CC(CCC)(CN(C(=O)c3ccco3)C1)C2=O	1.2	-3.7	-0.2	-0.7
CC(C)C(=O)Nc1cccc(C(=O)OCC(=O)c2ccc(Cl)cc2Cl)c1	-5.1	11.0	-2.3	58.7*
COc1ccc2c(c1)OC[C@H]1[C@H]2N2C(=O)c3cc(OC)c(OC)cc3NC(=O)[C@@]2(C)[C@H]1c1ccccc1	6.8	-7.4	-2.1	-4.1
CC1CC1C(=O)Nc1nc(-c2ccc(Cl)s2)cs1 (centres undefined)	4.5	-0.6	0.4	50.5*
CSC[C@H]1CN(c2ccc(Br)cc2)C(=O)[C@@H]1CC(=O)Nc1ccc(Br)cc1	0.3	-9.4	-0.9	3.8
O=C1OCCN1C(=O)[C@H]1[C@H](c2ccccc2)C(c2cccc(Cl)c2)=NN1c1ccc(Br)cc1	-1.5	i	-130.7	1.6
COc1cc(-c2cc(NC=O)c3ncc(-c4ccccc4)n3c2)cc(OC)c1OC	35.1*	-20.1	-6.5	23.7
Cc1ccc([C@@H]2CC(=O)[C@@H]3CN(S(=O)(=O)c4ccc(C)cc4)[C@H](c4ccccc4)C[C@@H]3N2S(=O)(=O)c2ccc(C)cc2)cc1	0.6	-0.5	0.8	0.6
C[C@H]1[C@H](c2ccccc2)OC(O)([C@H](Cc2ccccc2)NC(=O)OC(C)(C)C)CN1C (some centres undefined)	-3.1	-2.4	-5.5	5.7
